Activity calls are given as the source filed them.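 Rule for the calls: active = inhibition at or above 50% relative to wild type and mutant plate controls; inactive = inhibition below 50%.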

A short description of the test: inhibitors of Chlamydomonas gravitaxis, primary screen, whole organism, Chlamydomonas reinhardtii, WT vs cilia-less mutant, absorbance, 96-well (AID 463189).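 Note: 0% = wild type cc124 cells in DMSO and 100% = ciliumless bld1 mutant cells.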 The note with it: OD600 absorbance, 2 days, at 10 µM, hits give high values.
Turning to `CC(=O)[C@]1(O)Cc2c(O)c3c(c(O)c2[C@@H](O[C@H]2C[C@H](N)[C@H](O)[C@H](C)O2)C1)C(=O)c1ccccc1C3=O`, the inhibition (usually the drop in the measured response relative to a control, in per cent) is -16.2% (inactive).

For the compound `NC(N)=N/N=C/c1c(Cl)cccc1Cl`, the inhibition was 3.64% (inactive).

Consider `CN(C)CCCCSC(=N)N`, for which the inhibition is 0.024% (inactive).

For `N[C@H](C(=O)O)[C@H](O)C(=O)O`, the inhibition was 0.558% (inactive).

Regarding `CC(C)CN(C)c1nc(N)c(C(=O)N=C(N)N)nc1Cl`, the inhibition is -3.31% (inactive).

Take `Cc1cc(N)c2ccccc2[n+]1CCCCCCCCCCCCCC[n+]1c(C)cc(N)c2ccccc21`: the inhibition was 154% (active).

In the case of `CC(C)(C=O)Cc1cc(C(C)(C)C)c(O)c(C(C)(C)C)c1`, the inhibition is -3.35% (inactive).

`O=C(O)CCc1nc(-c2ccccc2)c(-c2ccccc2)o1`: the inhibition is 7.1% (inactive).

`O=C(O)c1cccnc1C(=O)O`: the inhibition is 3.76% (inactive).

As to `CN1CCc2ccccc2Cc2[nH]c3ccccc3c2CC1`, the inhibition is 10.8% (inactive).

On to `O=C1O/C(=C/Br)CCC1c1cccc2ccccc12` (centres undefined), for which the inhibition is -0.58% (inactive).

`Nc1ccn([C@@H]2O[C@H](CO)[C@@H](O)[C@@H]2O)c(=O)n1`: the inhibition was 0.194% (inactive).

`O=C(/C=C/c1ccc(O)cc1)c1ccc(O)cc1O`: the inhibition is 2.79% (inactive).

`NCCCCN=C(N)N`: the inhibition was 5.23% (inactive).

With `O=c1c(-c2ccc(O)cc2)coc2cc(O)ccc12`, the inhibition was -7.57% (inactive).

Regarding `NC(=NCc1ccccc1)NC(=O)c1nc(Cl)c(N)nc1N`, the inhibition was -1.5% (inactive).

As to `COc1cc2c(CCNC(C)=O)c[nH]c2cc1Cl`, the inhibition was 4.11% (inactive).

On to `COc1cc(=O)n(C)c2c(OCC(O)C(C)(C)O)cccc12` (centres undefined), for which the inhibition was -8.37% (inactive).

With `C[C@H]1O[C@@H](n2cc(F)c(=O)[nH]c2=O)[C@H](O)[C@@H]1O`, the inhibition was 2.48% (inactive).

Turning to `CC(C)N(CCC(=O)c1ccc2ccccc2c1)Cc1ccccc1`, the inhibition is 10.3% (inactive).

Take `CNC1(C)C2CCC(C2)C1(C)C` (centres undefined): the inhibition is 2.45% (inactive).

`c1ccc(C2CN3CCSC3=N2)cc1` (centres undefined): the inhibition is 45.3% (inactive).

In the case of `NCCNC(=O)c1ccc(Cl)cc1`, the inhibition is 5.46% (inactive).

As to `O=C(c1cc(O)c(O)c([N+](=O)[O-])c1)c1ccccc1F`, the inhibition is -0.57% (inactive).

As to `CNCC(O)c1ccc(O)c(O)c1` (centres undefined), the inhibition is 4.49% (inactive).

With `Cc1ccc([N+](=O)[O-])cc1S(=O)(=O)N(C)C`, the inhibition is -11.4% (inactive).

As to `NC1CCN(c2cccc(Cl)n2)CC1`, the inhibition was -3.28% (inactive).

Consider `CC1COc2c(N3CCN(C)CC3)c(F)cc3c(=O)c(C(=O)O)cn1c23` (centres undefined), for which the inhibition was 6.49% (inactive).

For `CC1(C)C(=O)N(CCN2CCC(C(=O)c3ccc(F)cc3)CC2)c2ccccc21`, the inhibition was 5.57% (inactive).

Regarding `CC(CCc1ccc(O)cc1)NCCc1ccc(O)c(O)c1` (centres undefined), the inhibition was -1.59% (inactive).

As for `CCn1c(=O)[nH]c2cc(Cl)c(Cl)cc21`, the inhibition was 1.13% (inactive).

Regarding `C[C@H](Cc1ccccc1)Nc1ncnc2c1ncn2[C@@H]1O[C@H](CO)[C@H](O)C1O` (some centres undefined), the inhibition is 0.221% (inactive).

In the case of `CC(=O)SCC[N+](C)(C)C`, the inhibition is -2.92% (inactive).

With `CC1(C)CCC(NC(=O)[C@@H](N)CCC(=O)O)CC1`, the inhibition was 2.89% (inactive).

For `COc1ccc2[nH]cc(CCNC(C)=O)c2c1`, the inhibition was 13.5% (inactive).

As to `CN(C)CCN(Cc1cccs1)c1ccccn1`, the inhibition was 2.59% (inactive).

`NC(=O)NO`: the inhibition was -5.8% (inactive).

Consider `O=c1[nH]cnc2[nH]ncc12`, for which the inhibition is 6.04% (inactive).

On to `CC(C(=O)O)c1cccc(C(=O)c2ccccc2)c1` (centres undefined), for which the inhibition was -4.65% (inactive).

For the origin of these results see PubChem BioAssay.
